Screening results deposited in PubChem BioAssay by Sanford-Burnham Center for Chemical Genomics.
VHR inh color = inhibitors of human VHR1 phosphatase (DUSP3); P51452; recombinant VHR phosphatase, colorimetric substrate read-out; inhibition, % at 20 µM; 0.7% of 50,000 active; in the data active means inhibition above about 60%
Target sequence (P51452 whole entry, looked up): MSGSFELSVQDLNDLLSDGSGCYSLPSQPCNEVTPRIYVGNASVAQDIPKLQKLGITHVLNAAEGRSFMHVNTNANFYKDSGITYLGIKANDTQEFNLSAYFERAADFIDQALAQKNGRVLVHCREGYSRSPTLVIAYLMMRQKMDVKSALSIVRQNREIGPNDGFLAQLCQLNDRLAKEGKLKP
Hits are given with their value. The entries come from a sample that favours hits as a whole.

Results for Cc1nc2ncccn2c1-c1csc(Nc2cccc(O)c2)n1 ?
VHR inh color: inactive

Results for CC1=C(C(=O)OC(C)C)C(c2ccccc2Br)CC(=O)N1 (stereo not given) ?
VHR inh color: 102

What do the screens show for `O=C(Nc1ccc2ccccc2c1)c1ccccc1C(F)(F)F`?
VHR inh color: inactive

How did CC1CC(Nc2ccccc2)c2ccccc2N1C(=O)COc1ccc2ccccc2c1 (stereo not given) do in these assays?
VHR inh color: inactive

What do the screens show for `COc1ccc(S(=O)(=O)NCc2ccccc2C)cc1OC`?
VHR inh color: inactive

What do the screens show for `Cc1cccc(NC(=O)C2C3C=CC(C4CC34)C2C(=O)O)c1C` (stereo not given)?
VHR inh color: 100

Results for O=C(Nc1nc(-c2ccc3ccccc3c2)cs1)C1CC1 ?
VHR inh color: inactive

Results for Cc1cc(Cl)ccc1OCC(N)=O ?
VHR inh color: inactive

Results for CN1CCN(Cn2c(O)c(N=NC(=O)c3cccnc3)c3cc(Br)ccc32)CC1 ?
VHR inh color: inactive

What do the screens show for `N#C/C(=C\c1ccc(-c2ccc(Cl)c(Cl)c2)o1)C(N)=O`?
VHR inh color: 69.5

How did COc1ccc2ccccc2c1/C=C1/C(=O)NC(=O)N(c2cccc(Br)c2)C1=O do in these assays?
VHR inh color: 101.2

Results for Cc1ccc(C2Nc3ccccc3NC3=C2C(=O)CC(c2ccc4c(c2)OCO4)C3)s1 (stereo not given) ?
VHR inh color: inactive

How did NC1=NC(=O)/C(=C/c2cccc(OCc3cccc4ccccc34)c2)S1 do in these assays?
VHR inh color: inactive

Results for COC(=O)c1ccc(COc2ccc3c(-c4ccccc4)cc(=O)oc3c2C)cc1 ?
VHR inh color: inactive

Results for O=C(COc1ccc(Cl)cc1Cl)NCc1ccncc1 ?
VHR inh color: inactive

Results for O=C(/C=C/c1ccco1)Nc1ccc(Cl)c(Cl)c1 ?
VHR inh color: inactive

What do the screens show for `Cn1c(=O)c2c(nc(N/N=C/c3ccccc3Cl)n2Cc2ccccc2)n(C)c1=O`?
VHR inh color: inactive

Results for Cc1sc(NC(=O)c2cccc([N+](=O)[O-])c2)c(C(N)=O)c1C ?
VHR inh color: inactive

Results for COc1cc(OC)cc(C(=O)Nc2ccc(N3CCOCC3)cc2)c1 ?
VHR inh color: inactive

What do the screens show for `Cn1c(=O)c2c([nH]c(=S)n2Cc2ccc(Cl)c(Cl)c2)n(C)c1=O`?
VHR inh color: 113.9

What do the screens show for `CC(C)(C)c1ccc(OCCOc2ccc(/C=N/n3cnnc3)cc2)cc1`?
VHR inh color: inactive

What do the screens show for `CCOc1ccccc1NC(=O)C1C2CCC3C(CCC21)C3(Cl)Cl` (stereo not given)?
VHR inh color: 119

What do the screens show for `O=[N+]([O-])c1cc(C(=S)N2CCOCC2)ccc1O`?
VHR inh color: inactive

How did O=C(COc1ccc(Cl)cc1Cl)NCCCOCC(=O)Oc1ccc(Cl)cc1Cl do in these assays?
VHR inh color: 104

What do the screens show for `O=C(COc1ccc2ccccc2c1)Nc1ccc(Cl)c(Cl)c1`?
VHR inh color: inactive

Results for Cc1ccc(/C=C2\C(=O)NC(=O)N(c3cccc(Br)c3)C2=O)cc1 ?
VHR inh color: inactive

What do the screens show for `COc1ccccc1C/C(N)=N/OC(=O)c1ccccc1Br`?
VHR inh color: inactive

Results for CC(=O)NC1=NC(=O)/C(=C/c2ccc(C)cc2)S1 ?
VHR inh color: inactive

How did CC1=C(C(=O)OC(C)C)C(c2cccc(Br)c2)NC(=O)N1 (stereo not given) do in these assays?
VHR inh color: inactive

Results for Clc1ccc(CN2CCN(C3CCN(Cc4ccccc4)CC3)CC2)cc1 ?
VHR inh color: inactive

What do the screens show for `COC(=O)CCN1C(=O)/C(=C\c2c(F)cccc2Cl)SC1=S`?
VHR inh color: inactive

How did COc1cc(/C=N/NC(=O)c2ccncc2)ccc1OC(=O)c1cccs1 do in these assays?
VHR inh color: inactive

What do the screens show for `CCOc1ccc(N2C(=O)/C(=C/c3ccc(I)o3)C(=O)NC2=S)cc1`?
VHR inh color: 85.0

What do the screens show for `Cc1ccn2c(-c3csc(Nc4cccc(O)c4)n3)c(C)nc2c1`?
VHR inh color: 67.2

Results for CC1=C(C(=O)OC(C)C)C(c2ccc(F)c(Br)c2)CC(=O)N1 (stereo not given) ?
VHR inh color: 118

What do the screens show for `CCOc1ccc(N2C(=O)CC(N3CCC(C(N)=O)(N4CCCCC4)CC3)C2=O)cc1` (stereo not given)?
VHR inh color: inactive

What do the screens show for `CC1=C(C(=O)OC(C)C)C(c2ccccc2Cl)CC(=O)N1` (stereo not given)?
VHR inh color: inactive

Results for O=C(COc1ccc2ccccc2c1)Nc1ccc(Br)c(Cl)c1 ?
VHR inh color: 114.0

Results for COc1ccc(Nc2nc(-c3ccc4ccccc4c3)cs2)cc1 ?
VHR inh color: inactive

How did COC(=O)c1c(C)oc2ccc(OCc3c(F)c(F)c(F)c(F)c3F)cc12 do in these assays?
VHR inh color: inactive

What do the screens show for `COc1cc(/C=C2\C(=O)NC(=O)N(c3cccc(Br)c3)C2=O)cc(Cl)c1O`?
VHR inh color: inactive

How did CCOc1ccc(Nc2nc(-c3sc(NC(=O)CC)nc3C)cs2)cc1 do in these assays?
VHR inh color: inactive

Results for O=Cc1ccc(OC(=O)c2sc3ccccc3c2Cl)cc1 ?
VHR inh color: inactive

How did COc1ccccc1C/C(N)=N/OC(=O)c1ccc(I)cc1 do in these assays?
VHR inh color: inactive

How did O=C(O)C1C2C=CC(C3CC23)C1C(=O)Nc1ccccc1Cl (stereo not given) do in these assays?
VHR inh color: inactive

What do the screens show for `COc1ccc(NC(=O)NC(c2ccccc2)c2ccccc2)cc1OC`?
VHR inh color: inactive

What do the screens show for `Cc1ccc(NC(=O)/C(=C/c2ccccc2)c2ccccc2)cc1C`?
VHR inh color: inactive

How did CCN(CC)C1=C/C(=N/S(=O)(=O)c2ccccc2)c2ccccc2C1=O do in these assays?
VHR inh color: inactive

How did NNC(=O)/C(=C\c1ccc(Cl)cc1)NC(=O)c1ccccc1 do in these assays?
VHR inh color: inactive

How did Cc1ccc([N+](=O)[O-])cc1-c1ccc(/C=C2/C(=O)NN(c3ccc(F)cc3)C2=O)o1 do in these assays?
VHR inh color: inactive

Results for CCCCn1c(O)c(C2=c3ccccc3=NC2=O)sc1=S ?
VHR inh color: inactive

What do the screens show for `Cc1cccc(OC(=O)COc2ccc(Cl)cc2Cl)c1`?
VHR inh color: inactive

What do the screens show for `O=C(c1cccc([N+](=O)[O-])c1)c1ccc2c(c1)C(=O)N(c1cccc(-c3nc4ccccc4o3)c1)C2=O`?
VHR inh color: inactive

How did CCCCOc1ccc(NC(=O)COc2ccc(C)cc2C)cc1 do in these assays?
VHR inh color: inactive

How did O=c1oc2ccccc2cc1-c1ccc([N+](=O)[O-])cc1 do in these assays?
VHR inh color: inactive

What do the screens show for `CCOc1ccccc1NC(=O)c1ccccc1`?
VHR inh color: inactive

Results for COc1ccc2noc3c2c1C(=O)c1ccccc1-3 ?
VHR inh color: inactive

What do the screens show for `O=C1N=c2ccccc2=C1c1sc(=S)n(Cc2ccco2)c1O`?
VHR inh color: inactive

Results for O=C(/C=C/c1cccc([N+](=O)[O-])c1)N1CCC(Cc2ccccc2)CC1 ?
VHR inh color: inactive

Results for CC(=O)Nc1ccc(S(=O)(=O)N/N=C(\C)c2cccs2)cc1 ?
VHR inh color: inactive
